Experimental data from PubChem BioAssay AID1508600 (Functional Genomics Laboratory (NCATS/FGL), 2020).
Hit rate of the full screen: of about 53,000 sequences, about 3,700 (7%) were called active. The full list was thinned out, with actives kept by preference. A number with no mark means an inactive call.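 The calls were made as follows: active = gene knockdowns whose robust z-score for IL-1 alpha signal is at least 2 or at most -2, so actives lie on both sides; inactive = the rest.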

Test: Components of the Cytosolic LPS Sensing Pathway: Gene Identification via Genome-wide siRNA Screen;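 also: robust z of the log signal after scaling to non-targeting control siRNA wells of the plate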
Settings: RAW264.7 macrophages, IL-1a HTRF, actives lie on both sides, screened at 100 nM (by protocol), cells primed 5 h with Pam3CSK4 first
Summary of the method: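 IL-1a HTRF of supernatants after 24 hour LipidA transfection of Pam3CSK4-primed (5 hours) RAW264.7 cells, 48h post-siRNA transfection (100 nM). Scores: percent of plate negative-control median, then log-based robust z-score.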

| Sequence | z-score |
| --- | --- |
| UCCGUUGGAGUAUCGAUGUTT against Trp53rka | -1.25 |
| GCUCUCUGAAAGAGUAUUGTT against Khdrbs2 | 0.963 |
| GGCAGAGUUUGAAAAGAUCTT against Parp16 | -1.42 |
| GGACUGUUGCAUGACUCUCTT against Evc | 1.08 |
| GGCUCACAAGGAAGAGAUCTT against Cstad | -0.29 |
| CCAAGAGAUGCUAGCUAAUTT against Platr28 | -0.495 |
| CGGCAUGUCCUUCAUCGCUTT against Proser2 | -2.89 (active) |
| GGUGGUUUUUUGUUGUUGUTT against Lhfpl4 | 0.277 |
| GGUCAAGAAAUGGGCAAGCTT against Arhgdib | 1.14 |
| GAGCUAAGCAAGAUGCUAGTT against Sox17 | 3.97 (active) |
| GGACCUGGACCUUUUAGAGTT against Vegfb | 1.34 |
| CGUGGGCUCUGUUGACAUUTT against Olfr492 | 0.869 |
| GCCAACAUGUAUCAAAGCUTT against Rpgr | -1.11 |
| GGACAUGAUCGACGACUACTT against Zfyve28 | 0.109 |
| GGAAGAGAAGCUGAACAAGTT against Gja1 | 2.53 (active) |
| GGCCUAGGGAAAGCUAUGGTT against Nat8f3 | -2.57 (active) |
| GGAACACUCUGAAUUCAUUTT against Cxcl15 | 0.0905 |
| GGUCAACUCCUUUAUGAGCTT against Apoa4 | -0.238 |
| GGAGUUGGAGAAUGACACGTT against Ift88 | 1.14 |
| GGAGAUGAUGCCGUCAUUCTT against Chaf1b | 1.97 |
| CCUUGUACCCAGUAAAGUCTT against Mab21l4 | 0.586 |
| GGCUGAAAAACUCAAUUAUTT against Boll | -0.813 |
| GCAACUUUAAUGACAGCGUTT against Moxd1 | -0.211 |
| GGAGUUUGCCAGUGAAUUUTT against Ptpn22 | -0.603 |
| CGGUGAUCAAUCAUUGUAATT against Tas2r113 | -2.16 (active) |
| CCUUAAAAGUAACCACUGUTT against Slc6a6 | 2.38 (active) |
| GGGAACCUCACCAUUAUCATT against Olfr769 | -0.413 |
| CCCAAUCCUGUCAAUAGUCTT against Gfpt1 | -0.911 |

| Sequence | z-score |
| --- | --- |
| GGAGAAGGAACUGUGUGAGTT against Nfkbil1 | -2.26 (active) |
| GGUGGUUUAAGAAAUCAAATT against Dolpp1 | 0.34 |
| CGGAACCUUAUUUAAAACUTT against Sirt5 | 0.732 |
| GCAAUUUCUGUGUGAAGAATT against Ahcyl1 | -0.705 |
| GGAAUUUUCAAGGAACAAUTT against Il1rapl2 | -1.8 |
| CCUAGAGGAUUCAGAUCAATT against Pnmal1 | 2.24 (active) |
| AUGAAAACCAUUCCCAAUUTT against Olfr435 | 5.22 (active) |
| CCUGAUUGUCACUCCUUUUTT against Pde4b | 0.753 |
| GCUUCAACAUGCUUUGUUUTT against A430010J10Rik | -0.555 |
| GCAAAAGGAAACGAUCUCATT against Fbxo43 | -0.302 |
| GGCUAGAUGACAACCGCAUTT against Flrt1 | 1.13 |
| GGAUCUUGAUCCACAUCUCTT against Padi6 | -2.47 (active) |
| GGUUUAGCUGCAUUAAAAGTT against Lrrc27 | 0.956 |
| CCUUGUGUAUGAAAUACUUTT against Taf1b | -0.282 |
| GCAACUUGUCAGAUGUUUCTT against Trpm7 | 3.35 (active) |
| GGGCUUAUUCUGUUAAUAGTT against Mttp | -0.215 |
| GCGUGCAUAUAUCCAAUGCTT against Tardbp | 1.36 |
| GCAUCUGUGCCGAUUAAAATT against Asb15 | 1.32 |
| GGAUCUCCAGAGCAGAAAATT against Nckap5 | -1.64 |
| GGUGAGCACUAAAUGCAGATT against Cldn16 | 0.892 |
| GGGAACUUUAGCUUAAAUUTT against Lypd6 | 0.135 |
| GGCAUUGCAUUCUCACAUGTT against Gabarapl1 | 0.319 |
| GGUACCAGACCUCAUAGUUTT against Cep95 | 2.16 (active) |
| GGAGUAUUACCUGGUUAAGTT against Suv39h1 | -1.18 |
| GGGAUAUGUGACUAUGUUATT against Slc5a7 | -0.138 |
| GGACUUAUCACUAUUUGCATT against Dlgap3 | 0.782 |
| GGAGGAUGGCUUUACCGCATT against Mib2 | -1.64 |
